Some test systems named below: SK-MEL-2 melanoma; EKVX NSCLC; UO-31 renal; TK-10 renal; ACHN renal; CAKI-1 renal; A498 renal; CCRF-CEM leukemia; MOLT-4 leukemia; RPMI-8226 leukemia; OVCAR-8 ovarian; OVCAR-5 ovarian; OVCAR-4 ovarian; SK-OV-3 ovarian; IGROV1 ovarian; OVCAR-3 ovarian; HS 578T breast; NCI/ADR-RES ovarian; SR leukemia; SN12C renal.
Test in all cases: NCI-60 one-dose screen, 48 h (100 = growth as untreated, 0 = no growth, -100 = all killed)
Common to all, as to settings: 10 µM unless noted

Consider eight molecules from PubChem BioAssay (NCI).

The structures appear in SMILES notation. This is part of a sample that, as a whole, favours compounds with a hit. Of some 83,000 tested, about 20% had one in any assay.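 Single-concentration screen, 48 h exposure, 96-well plates. Endpoint: percent growth. Below 10 = active.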 Values without a mark were called inactive. The source made the active and inactive calls.

In the case of `CC1C(/C=N/NC(N)=S)C(C#N)(C#N)C1(C#N)C#N` (stereo not drawn), the growth in the assay with SK-MEL-2 melanoma was 114%; in the assay on EKVX NSCLC it was 104%; in the assay with UO-31 renal it was 82.4%; in the assay on TK-10 renal, 118%; in the assay on ACHN renal, 103%; in the assay with CAKI-1 renal, 91.8%. Besides, the growth is 103% in the assay with A498 renal; 96.5% in the assay with CCRF-CEM leukemia; 88.8% in the assay on MOLT-4 leukemia; 96.6% with RPMI-8226 leukemia; 101% in the assay with OVCAR-8 ovarian; 116% in the assay on OVCAR-5 ovarian. The growth was 103% in the assay with OVCAR-4 ovarian; 95.8% with SK-OV-3 ovarian; 109% in the assay on IGROV1 ovarian; 107% in the assay with OVCAR-3 ovarian; 91.7% with HS 578T breast; 110% in the assay on NCI/ADR-RES ovarian.

On to `CC1(C)NCCC[C@]2(C)[C@H]3CC[C@H]4[C@H]5[C@H](C(=O)/C=C/c6cccnc6)CCC[C@]5(CO)CC[C@@]4(C)[C@]3(C)CC[C@@H]12`, for which the growth in the assay on SK-MEL-2 melanoma is 96.9%; in the assay with EKVX NSCLC it was 79.2%; in the assay on UO-31 renal, 57.8%; with TK-10 renal, 106%; with ACHN renal, 80.4%; with CAKI-1 renal, 47.8%. In addition, the growth in the assay with A498 renal was 93.9%; with CCRF-CEM leukemia it was 36%; in the assay with MOLT-4 leukemia it was 7.39% (active); in the assay on SR leukemia, -24.6% (active); in the assay on OVCAR-8 ovarian, 55.5%; with OVCAR-5 ovarian it was 74.8%. Moreover, the growth in the assay with SK-OV-3 ovarian is 108%; with IGROV1 ovarian, 26.6%; with OVCAR-3 ovarian, 60.1%; in the assay with HS 578T breast it was 74.4%; with NCI/ADR-RES ovarian, 82.4%.

Regarding `COc1ccc2[nH]cc(-c3nc(-c4c[nH]c5c(Cl)nccc45)cs3)c2c1`, the growth in the assay on SK-MEL-2 melanoma is 59.3%; in the assay with EKVX NSCLC it was 62.8%; in the assay with UO-31 renal, 32.4%; with TK-10 renal, 49.6%; in the assay on ACHN renal, 16.1%; with CAKI-1 renal, 61.6%. Besides, the growth in the assay with A498 renal was -15.3% (active); in the assay with CCRF-CEM leukemia, 24.7%; in the assay with MOLT-4 leukemia it was 41.1%; in the assay with SR leukemia it was 18.1%; in the assay on RPMI-8226 leukemia, 43.5%; with OVCAR-8 ovarian, 28.9%. For the same molecule, the growth in the assay with OVCAR-5 ovarian is 99.9%; in the assay with OVCAR-4 ovarian it was 68.6%; with SK-OV-3 ovarian, 46.9%; with IGROV1 ovarian, 54.7%; in the assay with OVCAR-3 ovarian, 75.9%; with HS 578T breast, 38.7%. In the assay with NCI/ADR-RES ovarian, the growth was 20.7%.

Turning to `O=C1/C(=C/c2ccccn2)NC(=S)N1c1ccccc1Cl`, the growth with SK-MEL-2 melanoma is 119%; in the assay on EKVX NSCLC, 75%; in the assay on UO-31 renal, 36.4%; with TK-10 renal, 79.9%; with ACHN renal, 53.3%; in the assay with CAKI-1 renal it was 66%. In addition, the growth was 89.5% in the assay on A498 renal; 9.35% (active) with CCRF-CEM leukemia; 33.4% in the assay with MOLT-4 leukemia; 19.3% in the assay on SR leukemia; 52.8% in the assay with RPMI-8226 leukemia; 30.4% with OVCAR-8 ovarian. Also, the growth is 68.4% with OVCAR-5 ovarian; 34.9% in the assay on OVCAR-4 ovarian; 111% with SK-OV-3 ovarian; 46.1% in the assay on IGROV1 ovarian; 53.7% with OVCAR-3 ovarian; 72.5% in the assay on HS 578T breast. The growth in the assay with NCI/ADR-RES ovarian was 50.8%.

For `Nc1nc(N)c(N=Nc2ccccc2)c(-c2ccccc2)n1`, the growth was 85.3% in the assay with SK-MEL-2 melanoma; 51.3% in the assay with EKVX NSCLC; 36% in the assay on UO-31 renal; 55.1% in the assay on TK-10 renal; 60.4% with ACHN renal; 45.3% with CAKI-1 renal. Further, the growth is 31% in the assay on A498 renal; 52.6% in the assay on CCRF-CEM leukemia; 46.6% in the assay with MOLT-4 leukemia; 38.7% in the assay on SR leukemia; 62.5% with RPMI-8226 leukemia; 77.5% in the assay on OVCAR-8 ovarian. Also, the growth with OVCAR-5 ovarian was 56.9%; with OVCAR-4 ovarian, 66.4%; in the assay with SK-OV-3 ovarian it was 50.6%; in the assay on IGROV1 ovarian, 15.3%; with OVCAR-3 ovarian, 67.2%; in the assay on HS 578T breast, 3.4% (active). The growth with NCI/ADR-RES ovarian is 75.1%.

Consider `CS(=O)(=O)c1nnc(-c2ccccc2)s1`, for which the growth in the assay on SK-MEL-2 melanoma is 112%; in the assay with EKVX NSCLC it was 109%; in the assay on UO-31 renal, -71.4% (active); with TK-10 renal, 113%; with ACHN renal, 83.9%; in the assay on CAKI-1 renal, 94.9%. In addition, the growth is 91.4% with A498 renal; 76.5% with CCRF-CEM leukemia; 88.1% in the assay with MOLT-4 leukemia; 40.3% with SR leukemia; 99.5% in the assay with RPMI-8226 leukemia; 97.4% in the assay on OVCAR-8 ovarian. For the same molecule, the growth with OVCAR-5 ovarian was 99.3%; in the assay on OVCAR-4 ovarian, 99.5%; in the assay with SK-OV-3 ovarian, 98.8%; with IGROV1 ovarian, 103%; with OVCAR-3 ovarian, 99.3%; with HS 578T breast it was 108%. Also, the growth in the assay on NCI/ADR-RES ovarian was 104%.

Turning to `C/C=C(/C)n1cnc2c(Nc3ccccn3)nc(Cl)nc21`, the growth in the assay with SK-MEL-2 melanoma was 97.1%; with EKVX NSCLC, 96.9%; in the assay with UO-31 renal, 80.8%; in the assay with TK-10 renal, 114%; with ACHN renal it was 99.9%; in the assay on CAKI-1 renal, 94.2%. Moreover, the growth in the assay on A498 renal is 111%; in the assay on CCRF-CEM leukemia, 104%; with MOLT-4 leukemia, 100%; with SR leukemia, 105%; with RPMI-8226 leukemia it was 98.2%; in the assay on OVCAR-8 ovarian, 100%. The growth in the assay on OVCAR-5 ovarian was 98.4%; in the assay with OVCAR-4 ovarian, 105%; with SK-OV-3 ovarian, 111%; in the assay on IGROV1 ovarian, 103%; in the assay on OVCAR-3 ovarian it was 111%; in the assay on HS 578T breast, 97.8%. Further, the growth in the assay on NCI/ADR-RES ovarian was 108%.

As for `CCCCCCCCCCCCCCCCCC1=NC(C)(C)CN1CC(C)O` (stereo not drawn), the growth was 84.6% in the assay with SK-MEL-2 melanoma; 78.8% in the assay with EKVX NSCLC; 49.8% in the assay on SN12C renal; 81.6% with TK-10 renal; 80.6% in the assay on ACHN renal; 84.7% with CAKI-1 renal. Further, the growth with A498 renal was 79.1%; in the assay on CCRF-CEM leukemia, 47.1%; in the assay on MOLT-4 leukemia, 34.9%; with RPMI-8226 leukemia, 78.8%; in the assay with OVCAR-8 ovarian, 46.5%; in the assay on OVCAR-5 ovarian, 89.4%. Besides, the growth in the assay with OVCAR-4 ovarian was 94.4%; with SK-OV-3 ovarian, 80.9%; in the assay with IGROV1 ovarian it was 66.1%; in the assay with OVCAR-3 ovarian it was 46.6%; in the assay on HS 578T breast, 107%; in the assay with NCI/ADR-RES ovarian, 69.9%.
